# Rin1 Abl inh: inhibitors of human Rin1-Abl protein interaction | P00519+Q13671 | 360,000 compounds, 0.4% hits | AID 588664 | inhibition, % at 7.35 µM | TR-FRET Rin1/Abl binding, biochemical; in the data active = inhibition above about 5%, passing the limit was not always enough
# AI-2 QS modul: Vibrio harveyi AI-2 quorum sensing modulation; Vibrio harveyi JMH597 AI-2 luminescence/OD600 ratio, 9 h; active compounds read low; strain lacks LuxN and CqsS sensors; 0 = neutral-control median; activity change, % at 7.5 µM; 300,000 compounds, 0.4% hits; AID 2094; in the data active = activity change below about -75%, passing the limit was not always enough;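 note: luminescence divided by OD600 gain over 9 h not by final OD600 alone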
# HGIII-sPLA2 inh: Blocks human group III sPLA2 activity; QFRET BODIPY PC-A2 liposome hydrolysis, fluorescence; inhibition, % at 12.2 µM; 370,000 compounds, 0.56% hits; AID 743126;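 active = inhibition above mean plus 3 SD of compounds lying within the high and low control bounds, cut at about 19% in these data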;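 note: 0% = median of test compound wells and 100% = no enzyme DMSO wells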
# ARNT-TACC3 inh: ARNT/TACC3 interaction disruption; AID 623870; AlphaScreen His-ARNT PAS-B/GST-TACC3 binding, luminescence; TACC3 fragment carries E629A point mutation; 390,000 compounds, 0.66% hits; Q9Y6A5; inhibition, % at 9.99 µM;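 active = mean inhibition of replicates at least 50% and at least half of replicates each reaching 50%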;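 note: 0% = complete ARNT plus TACC3 wells and 100% = ARNT alone without TACC3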
# sPLA2 confirm: human GIII-sPLA2 inhibition, confirmation; inhibition, % at 12.2 µM; shares compounds with HGIII-sPLA2 inh; 2,000 compounds, 34% hits; recombinant hGIII-sPLA2, BODIPY PC-A2 QFRET fluorescence;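 active = mean inhibition across triplicates above the hit cutoff set in the earlier primary screen, cut at about 19% in these data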;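 note: 0% = enzyme with DMSO and 100% = DMSO wells lacking enzyme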
# BODIPY interf: 535nm fluorescence interference, HGIII-sPLA2 counter-screen. shares compounds with HGIII-sPLA2 inh. BODIPY FL product fluorescence interference, QFRET. inhibition, % at 12.2 µM. 2,000 compounds, 8.5% hits. AID 743282;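 active = average inhibition above the solvent-only control mean plus 3 SD, cut at about 6% in these data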;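 note: 0% = DMSO with substrate plus product and 100% = DMSO with substrate alone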
# 535nm interf DR: 535nm optical interference dose response, HGIII-sPLA2 counter-screen; shares compounds with HGIII-sPLA2 inh; IC50, µM; 240 tested, under 10 active; AID 743455; BODIPY FL product fluorescence interference, cell-free;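 active = IC50 at or below 10 µM; inactive = IC50 above 10 µM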
# An asterisk follows results filed as active; · = no result shown. Compounds with a hit are over-represented: about 1.5% of the library has one in this group of screens.
SMILES,Rin1 Abl inh,AI-2 QS modul,HGIII-sPLA2 inh,ARNT-TACC3 inh,sPLA2 confirm,BODIPY interf,others
CN(CCc1ccccc1)C(=O)c1ccc(NC(=O)Cc2cccc(NC(=O)C3CCN(C(=O)C4CCC4)CC3)c2)cc1,-3,·,-15,-5,·,·,
O=C(CN(C(=O)c1ccc(Cl)cc1)C1CCCCC1)Nc1ccc(Cl)c([N+](=O)[O-])c1,-2,21,20*,-25,-7,-16,
C[C@@H]1CN([C@H](C)CO)C(=O)c2cc(NC(=O)Cn3cnnn3)ccc2O[C@@H]1CN(C)C(=O)Nc1ccccc1,·,·,·,-5,·,·,
CCC(C)[C@H](NC(=O)N1CCCCC1)C(=O)OC (stereo partly drawn),0,-26,23*,0,0,-4,
Cc1cccc(NS(=O)(=O)c2ccc(C(=O)NCC3(N4CCCCC4)CCCCC3)cc2)c1C,0,-11,-1,-10,·,·,
O=C(NCCS(=O)(=O)NCc1ccccc1)c1ccccc1,2,2,19*,1,-1,-5,
CCOc1ccccc1NC(=S)N1CCN(c2ccccc2)CC1,-2,3,24*,14,26*,-4,
COc1ccc(-c2cn(CC[C@H]3CC[C@H](NS(=O)(=O)c4ccccc4C)[C@@H](CO)O3)nn2)cc1,·,·,·,3,·,·,
O=C(NNC(=O)c1cnccn1)c1ccc(Cl)cc1,-1,-11,-3,16,·,·,
CN1C(=O)C2(NC(=O)c3ccccc3N2C)c2ccccc21 (stereo not drawn),-2,13,8,-2,·,·,
COc1cc(N/N=C/c2ccc(N(C)C)cc2)ncn1,1,17,9,-1,·,·,
Cc1ccc(CNC(=O)C2CCCN(c3nc4ccccc4o3)C2)cc1 (stereo not drawn),-2,-5,19*,-3,4,-6,
CNC[C@H]1Oc2ccc(NC(=O)CCN3CCOCC3)cc2C(=O)N([C@@H](C)CO)C[C@H]1C,·,·,·,-6,·,·,
N#C[C@@H]1[C@@H](c2ccc(-c3cccc(F)c3)cc2)[C@H](CO)N1S(=O)(=O)c1cccc(F)c1,·,·,·,-18,·,·,
Cc1ccc2cc(CCNC(=O)c3cccc([N+](=O)[O-])c3)c(=O)[nH]c2c1C,-1,5,22*,-5,-7,-17,
CCCCOC(=O)c1ccc(NC(=O)COC(=O)CN2C(=O)NC3(CCCC3)C2=O)cc1,2,31,-10,-3,·,·,
CCNC(=S)NNC(=O)c1nn(C)c(C)c1Cl,2,2,6,2,·,·,
Cc1sc2ncnc(OCC(=O)N3CCN(S(=O)(=O)c4ccc(Cl)cc4)CC3)c2c1C,-2,21,-9,-9,·,·,
Cn1ncc(Br)c1C(=O)N1CCOCC1,-1,6,20*,-3,-6,-1,
O=C(NNc1ccccc1[N+](=O)[O-])Nc1ccc(Cl)c(Cl)c1,-3,-5,27*,-3,28*,9.8*,
O=C(CN1C(=O)NC(c2ccccc2)(c2ccccc2)C1=O)Nc1ccc2[nH]c(=O)[nH]c2c1,1,27,-3,8,·,·,
CO[C@@H]1CN(C)C(=O)c2cc(NC(=O)C3CCC3)ccc2OC[C@@H](C)N(Cc2ccccn2)C[C@@H]1C,·,·,·,8,·,·,
CC(=O)NN1C(=O)/C(=C\c2ccc(Br)o2)SC1=S,1,31,2,43,·,·,
Oc1ccc(CCc2ccccc2)c2cccnc12,·,·,26*,·,21*,-3,
COC(=O)c1cnn(-c2ccc(Cl)cc2)c1/C=N/NC(N)=S,-2,13,25*,14,7,-4,
CCN(CCCCCN(C)C)Cc1cc2ccccc2o1,-2,12,21*,-8,-2,-19,
